Records with an inconclusive call do not appear. Where a call stands in place of a potency, no number is given. Unmarked numbers belong to inactive results. Activity calls are given as the source filed them. Calls follow the shape of the dose curve; as a rule, active = well fitted inhibition curve with a large enough effect; inconclusive = small, poorly fitted or top-dose-only effect; inactive = no such curve, though single readings can be large or run the other way.
Columns and labels:
[1] = tested on: Zika virus NS2B-NS3 protease (unlinked complex); test: Primary screen GU Rhodamine qHTS for Zika virus inhibitors: Unlinked NS2B-NS3 protease assay (AID 1347159); also: nearly all actives have a fitted effect of over 60% in size
Procedure, shortened: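 Enzyme 25 nM in Tris-HCl pH 8.0 + 0.01% Tween 20; compounds up to 114 microM, 15 min RT dark; + Rhod110 substrate 1.5 microM; read t0 and 15 min; delta fluorescence → % inhibition → 4-parameter Hill fit.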

[2] = tested on: Zika virus NS2B-NS3 protease (linked construct); test: Primary screen NINDS Rhodamine qHTS for Zika virus inhibitors (AID 1347160); also: nearly all actives have a fitted effect of over 55% in size
Procedure, shortened: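 Enzyme (25 nM, linked NS2B-NS3) was preincubated 15 min with compound in 10 mM Tris-HCl pH 8.0, 0.01% Tween 20. Rhodamine110 substrate (1.5 microM) was then added and fluorescence read at start and after 15 min.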
Potency is read from the fitted curve at half-maximal effect.

Question: How did the Potency [1] turn out when `CC(=O)OCC1OC(O[C@H]2CC[C@]34C[C@]35CC(O)[C@]3(C)[C@@H]([C@H](C)CC/C=C(\C)C(=O)O)C(O)C[C@@]3(C)C5CC[C@H]4C2(C)C)C(O)C(O)C1OC1OCC(O)C(O)C1O` (stereo not given in full) was run?
Answer: inactive

Question: What about the Potency [2] of the same molecule?
Answer: inactive

Question: `CC(C)c1ccc2c(c1)C(O)CC1C(C)(CO)CCCC21C` (stereo not given) was tested. Which Potency [1] did it give?
Answer: inactive

Question: With `Cc1nnc(-c2sc(NC(=O)[C@H](C(C)C)n3c(=O)[nH]c4ccccc4c3=O)nc2C)o1` as the molecule, how does the Potency [1] read?
Answer: inactive

Question: And the Potency [2]?
Answer: inactive

Question: How did the Potency [1] turn out when `CC1(C)CC[C@]2(C(=O)O)[C@H](O)C[C@]3(C)C(=CCC4[C@@]5(C)CC[C@H](O[C@@H]6OC[C@@H](O)[C@H](O)[C@H]6O)[C@@](C)(C(=O)O)C5CC[C@]43C)[C@@H]2C1` (stereo not given in full) was run?
Answer: inactive

Question: How did the Potency [1] turn out when `C[C@@]1(O)[C@H](O)[C@@H](CO)O[C@H]1n1cnc2c(=O)[nH]c(N)nc21` was run?
Answer: inactive

Question: Which Potency [1] does the source give for `COc1cc(C2Oc3c(OC)cc(CCCO)cc3C2CO)ccc1O` (stereo not given) here?
Answer: 39.8 µM (active)

Question: Which activity change, negative = inhibition [1] does the source give for `COC(=O)[C@@H](NC(=O)[C@H](CC(C)C)NC(=O)N(Cc1ccccc1)C[C@@H](O)[C@H](Cc1ccccc1)NC(=O)OC(C)(C)C)C(C)C` here?
Answer: 14.8% [at 19.1 µM]

Question: What about the Potency [2] of the same molecule?
Answer: inactive

Question: Which Potency [1] does the source give for `C/C(=C\CCC(C)C1CC(O)C2(C)C3CCC4C(C)(C)C(OC5OCC(O)C(O)C5O)CCC45CC35CC(O)C12C)C(=O)O` (stereo not given) here?
Answer: inactive

Question: What about the Potency [2] of the same molecule?
Answer: inactive

Question: How did the Potency [1] turn out when `CC1OC(OC2C(OC3C(O[C@H]4CC[C@@]5(C)C(CC[C@]6(C)C5CC=C5C7CC(C)(C)CC(O)[C@]7(C)CC[C@]56C)C4(C)C)OC(C(=O)O)C(O)C3O)OCC(O)C2O)C(O)C(O)C1O` (stereo not given in full) was run?
Answer: 7.94 µM (active)

Question: With `COc1cccc(C(=O)NCCNc2nc3cc(C)cc(C)c3cc2C#N)c1` as the molecule, how does the Potency [1] read?
Answer: inactive

Question: What about the Potency [2] of the same molecule?
Answer: inactive

Question: With `C#CCCCn1cc(-c2cccc3c2N[C@@H](C)CC(=O)N3)cn1` as the molecule, how does the Potency [1] read?
Answer: inactive

Question: What about the Potency [2] of the same molecule?
Answer: inactive

Question: What does the source list for `O=C(O)c1ccncc1Nc1nn(CCN2CCC(F)(F)CC2)c2ccc(F)cc12`?
Answer: Potency [1]: inactive; Potency [2]: inactive

Question: What does the source list for `CC/C=C/C=C/C1(C)OC(CC(CO)OC)=CC1=O` (stereo not given)?
Answer: Potency [1]: inactive; Potency [2]: inactive

Question: With `COC(=O)C1=CO[C@@H](O[C@@H]2O[C@H](CO)[C@@H](O)[C@H](O)[C@H]2O)C2C1CC(O)C2C` (stereo not given in full) as the molecule, how does the Potency [1] read?
Answer: inactive

Question: Which Potency [1] does the source give for `CN(C)C(=O)C(O)C(Cc1ccccc1)NC(=O)c1cc2cc(Cl)ccc2[nH]1` (stereo not given) here?
Answer: inactive

Question: `C=CC1(C)CC=C2C(CCC3C(C)(C(=O)O)CCCC23C)C1` (stereo not given) was tested. Which Potency [1] did it give?
Answer: 5.62 µM (active)

Question: What about the Potency [2] of the same molecule?
Answer: 14.1 µM (active)

Question: For `C[C@@H]1O[C@@H](O[C@H]2[C@H](O[C@H]3[C@H](O[C@H]4CC[C@@]5(C)C(CC[C@]6(C)C5CC=C5[C@@H]7CC(C)(C)C[C@@H](O)[C@]7(C)CC[C@]56C)[C@@]4(C)CO)O[C@H](C(=O)O)[C@@H](O)[C@@H]3O)O[C@H](C(=O)O)[C@H](O)[C@@H]2O)[C@H](O)[C@H](O)[C@H]1O` (stereo not given in full), which Potency [1] is on record?
Answer: inactive

Question: How did the Potency [1] turn out when `CC1=CCC[C@@H]2[C@](CCc3ccoc3)(C(=O)O)[C@H](C)CC[C@@]12C` was run?
Answer: 8.91 µM (active)

Question: Which results are given for `C=C1CC[C@@]2(OC1)O[C@H]1CC3[C@@H]4CC=C5C[C@H](O[C@H]6OC[C@@H](O)C(O)[C@@H]6O[C@@H]6O[C@@H](C)[C@H](O)[C@@H](O[C@@H]7O[C@H](CO)[C@@H](O)[C@H](O)[C@H]7O)[C@H]6O)C[C@@H](O)[C@]5(C)C4CC[C@]3(C)[C@H]1[C@@H]2C` (stereo not given in full)?
Answer: Potency [1]: inactive; Potency [2]: inactive

Question: With `CC1(C)CCC2(C(=O)O)C(O)CC3(C)C(=CCC4C5(C)CCC(OC6OC(CO)C(O)C(O)C6OC6OC(CO)C(O)C(O)C6OC6OCC(O)(CO)C6O)C(C)(C)C5CCC43C)C2C1` (stereo not given) as the molecule, how does the Potency [1] read?
Answer: inactive

Question: And the Potency [2]?
Answer: inactive

Question: Which Potency [1] does the source give for `Cc1oc(S(=O)(=O)N2CCCCC2)cc1NC(=O)Nc1ccccc1` here?
Answer: inactive

Question: And the Potency [2]?
Answer: inactive

Question: `CC1=C2CC(C)(C)CC2C(O)C2=C(C1)C(=O)OC2O` (stereo not given) was tested. Which Potency [1] did it give?
Answer: inactive

Question: And the Potency [2]?
Answer: inactive

Question: With `O=C(/C=C/c1ccc(O)cc1)OC[C@H]1O[C@H](O[C@@]2(CO)O[C@@H](CO)[C@H](O)[C@H]2O)[C@H](O)[C@@H](O)[C@@H]1O` as the molecule, how does the Potency [1] read?
Answer: inactive

Question: And the Potency [2]?
Answer: inactive

Question: `C[C@@H]1O[C@@H](OC(=O)Cc2ccccc2)[C@H](O)[C@H](O)[C@H]1O` was tested. Which Potency [1] did it give?
Answer: inactive

Question: What about the Potency [2] of the same molecule?
Answer: inactive

Question: With `CC1(C)CCCC2(C)c3c4c(c(=O)oc(=O)c3=CCC12)=CCC1C(C)(C)CCCC41C` (stereo not given) as the molecule, how does the Potency [1] read?
Answer: inactive

Question: What about the Potency [2] of the same molecule?
Answer: inactive

Question: Which results are given for `COCCN1CCC(C(=O)NO)(S(=O)(=O)c2ccc(Oc3ccc(OC(F)(F)F)cc3)cc2)CC1`?
Answer: Potency [1]: inactive; Potency [2]: inactive

Question: Which results are given for `Cc1oc2nc3c(c(NC(=O)CN4CCCC4=O)c2c1C)CCCC3`?
Answer: Potency [1]: inactive; Potency [2]: inactive

Reference: PubChem BioAssay (NCATS)
